GAA glycogen: GAA glycogen-cleavage inhibition or activation; P10253; recombinant GAA, glycogen substrate, Amplex Red glucose oxidase fluorescence; Potency, µM (titrated, usually from 76.4 µM), actives largely listed as inhibitors; 0.38% of 300,000 active;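 further: the screen sought inhibitors and activators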
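Recombinant human alpha-glucosidase (4 nM final) hydrolysed bovine liver glycogen (30 ug) for 40 min at 37 C in pH 5.0 citrate/phosphate with 0.01% Tween-20. Released glucose detected by glucose oxidase/Amplex Red, Ex 573/Em 610 nm. Compounds up to 77 uM; AC50 from Hill fits.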
N370S GC mod: inhibits or activates N370S mutant glucocerebrosidase; Potency, µM (top dose mostly 59.4 µM), most hits filed as inhibitors; N370S GC spleen homogenate, 4MU-glucoside fluorescence; P04062; 0.092% of 330,000 active
GLA inh pH 4.5: inhibitors of human alpha-galactosidase A at pH 4.5; purified enzyme, 4-MU-alpha-Gal fluorescence, pH 4.5; P06280; activity change, negative = inhibition, % at 105 µM; AID 1467; 230,000 tested, under 10 active
Target sequence (P06280 whole entry, looked up): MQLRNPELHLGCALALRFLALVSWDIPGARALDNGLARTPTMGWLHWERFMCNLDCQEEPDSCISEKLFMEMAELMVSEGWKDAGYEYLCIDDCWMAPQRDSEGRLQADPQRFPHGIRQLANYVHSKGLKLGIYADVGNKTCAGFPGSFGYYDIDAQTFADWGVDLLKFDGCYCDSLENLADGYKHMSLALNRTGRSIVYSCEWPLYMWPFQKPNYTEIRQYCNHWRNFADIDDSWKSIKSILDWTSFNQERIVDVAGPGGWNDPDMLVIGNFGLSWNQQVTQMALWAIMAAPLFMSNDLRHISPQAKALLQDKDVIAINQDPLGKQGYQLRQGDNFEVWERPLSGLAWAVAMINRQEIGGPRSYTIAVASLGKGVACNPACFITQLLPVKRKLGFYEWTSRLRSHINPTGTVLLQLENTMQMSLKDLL
aGal spleen mod: inhibits or activates alpha-galactosidase in human spleen homogenate. 0.008% of 240,000 active. human spleen homogenate, 4MU-alpha-Gal fluorescence, 40 min. Potency, µM (top dose mostly 80 µM), actives largely listed as inhibitors. P06280. AID 2107
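Human spleen homogenate (1 ug) as enzyme source, 4-methylumbelliferyl-alpha-D-galactopyranoside 1 mM final, citrate/phosphate pH 5.0 with 0.01% Tween-20. Compounds 40 min at 37C, NaOH/glycine stop; fluorescence Ex 365/Em 440, Hill-fit AC50.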
GAA inh: blocks human lysosomal alpha-glucosidase | AID 1466 | purified human GAA, 4-MU-alpha-glucoside fluorescence | Potency, µM (top dose mostly 76.9 µM), actives largely listed as inhibitors | 0.005% of 200,000 active | P10253
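AC50 values come from Hill fits of compound titrations (up to 77 uM) against 4 nM human enzyme. Substrate 4-methylumbelliferyl-alpha-D-pyranoside at 400 uM, pH 5.0 citrate buffer, 20 min room temperature; fluorescence Ex 365/Em 440 after alkaline stop.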
aGlu spleen mod: inhibitors or activators of human alpha-glucosidase in spleen homogenate; P10253; human spleen homogenate, 4-MU-alpha-glucoside fluorescence; Potency, µM (highest dose often 79.9 µM), usual class: inhibitors; 0.006% of 240,000 active; AID 2112
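AC50 values come from Hill-equation fits of concentration-response data, normalized to no-enzyme and full-activity controls. Enzyme source: 1 ug human spleen homogenate; 1 mM fluorogenic 4-MU glucoside, pH 5.0 citrate buffer, 37 C, 40 min.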
Of the large screens only hits and unclear results are named; the others gave an inactive call. The list is not random: actives were taken first. Their share in the collection is about 0.41%. The call rests on the fitted dose curve; in most records, active means well fitted curve in the direction sought with a large enough effect; inconclusive means small, poorly fitted or top-dose-only effect, or another doubt; inactive means no such curve, though single readings can be large; an effect the other way counts as inactive or inconclusive.

CCOC(=O)CSc1nnc(-c2cc(OC)c(OC)c(OC)c2)o1	none
COc1ccc(NC(=O)C(C)n2nnc3sc(-c4ccccc4)cc3c2=O)cc1Cl (configuration not stated)	none (no result: N370S GC mod, GLA inh pH 4.5, aGal spleen mod, GAA inh, aGlu spleen mod)
COc1ccc(-c2nc(C#N)c(NCC3CCCO3)o2)cc1 (configuration not stated)	GAA glycogen 28µM
Cc1ccc(C(O)C2=CCCC2=O)cc1 (configuration not stated)	none (no result: GAA glycogen, GAA inh)
CCOc1ccc(-c2cnc(NCc3ccc(C(F)(F)F)cc3)n2C)cc1	GAA glycogen 32µM (no result: N370S GC mod, GLA inh pH 4.5, aGal spleen mod, GAA inh, aGlu spleen mod)
Cc1[nH][nH]c(=O)c1C(c1ccc(-c2ccc(F)cc2)o1)c1c(C)[nH][nH]c1=O	GAA glycogen inconclusive
CCCCOC(=O)c1cc(Cl)c(O)c(OC)c1	none
Cc1ccc2nc3c(c(Nc4ccc(O)cc4)c2c1)CCC3	GAA glycogen 13µM, N370S GC mod inconclusive (no result: GLA inh pH 4.5, aGal spleen mod, GAA inh, aGlu spleen mod)
O=c1oc2ccc(Cl)cc2nc1/C=C(\O)c1ccco1	GAA glycogen 7.1µM (no result: GAA inh)
Cc1ccccc1CNCc1c(C(=O)O)c(C)n(Cc2ccc(F)cc2Cl)c1C	none (no result: N370S GC mod, GLA inh pH 4.5, aGal spleen mod, GAA inh, aGlu spleen mod)
O=C(c1cccc2cccc(O)c12)N1CCCCC1	GAA glycogen 25µM
O=C(O)CC1=C(O)C(=O)N(c2ccccc2)C1c1ccc(Br)cc1 (configuration not stated)	GAA glycogen 25µM
COc1cccc(OC)c1-c1cc(C(=O)NC2(C(=O)O)C3CC4CC(C3)CC2C4)nn1-c1ccc(C(=O)N(C)CCCN(C)C)cc1C(C)C (configuration not stated)	none (no result: GAA glycogen, GLA inh pH 4.5, GAA inh)
FC(F)(F)c1cccc(NC(=S)NNC(=S)NCc2ccccc2)c1	GAA glycogen 12µM, GAA inh inconclusive
COc1ccc(S(=O)(=O)Nc2cc(S(=O)(=O)c3ccccc3)c(O)cc2C)cc1	none (no result: GLA inh pH 4.5, aGal spleen mod, GAA inh, aGlu spleen mod)
Cc1cc(NS(=O)(=O)c2ccccc2)cc(Cl)c1O	GAA glycogen 20µM
COc1cc(C(=O)OCCC(C)C)cc(OC)c1O	GAA glycogen 11µM
C=CC[C@@H]1[C@H](O)CC[C@@]2(C)[C@H]1CC[C@@H]1[C@@H]2CC[C@]2(C)C([C@H](C)CCCC(C)C)CC[C@@H]12 (some centres not stated)	none (no result: GAA glycogen, GLA inh pH 4.5, GAA inh)
O=C(NNc1c2ccccc2nc2ccccc12)c1ccccc1O	none
Cc1ccc(C(=O)NNc2nc3ccccc3nc2C(F)(F)F)cc1	GAA glycogen 16µM
Oc1ccccc1N=Cc1c(O)ccc2ccccc12	GAA glycogen inconclusive
Cc1ccc(-c2nc3ncccn3c2NC2CCCCC2)o1	GAA glycogen 28µM
Cc1ccc(NC(=S)NNC(=S)NCc2ccccc2)cc1	GAA glycogen 32µM
C/C(O)=C\c1nc2ccccc2oc1=O	GAA glycogen 10µM
CCOc1ccc(-n2nc(CO)c(C(=O)NCc3cccs3)n2)cc1	none (no result: N370S GC mod, GLA inh pH 4.5, aGal spleen mod, GAA inh, aGlu spleen mod)
O=C(O)COc1ccc(/C=N/n2c(COc3ccccc3)nc3ccccc3c2=O)cc1	none
O=S(=O)(c1ccc(OCC(O)CN2CCN(c3ccccc3O)CC2)cc1)N1CCOCC1 (configuration not stated)	GAA glycogen 6.3µM
O=C1OC2(CCCCC2)CC2=C1C1O[C@](CCCCN3C(=O)c4ccccc4C3=O)(Cc3ccccc31)O2	none (no result: GLA inh pH 4.5, aGal spleen mod, GAA inh, aGlu spleen mod)
CCSC[C@H](NC(=O)[C@H](C)NC(=O)[C@@H](N)Cc1ccc(O)cc1)C(=O)N[C@@H](CC(=O)O)C(=O)N[C@H](C(=O)N[C@@H](C)C(=O)N[C@H](C(=O)N[C@@H](CSCC)C(=O)N[C@H](C(=O)N[C@H](C(=O)N[C@@H](Cc1cnc[nH]1)C(=O)N[C@@H](CCCNC(=N)N)C(=O)N[C@@H](CC(C)C)C(=O)N[C@@H](C)C(=O)NCC(=O)N[C@@H](CC(C)C)C(=O)N[C@@H](CC(C)C)C(=O)N[C@@H](CO)C(=O)N[C@@H](CCCNC(=N)N)C(=O)N[C@@H](CO)C(=O)NCC(=O)NCC(=O)N[C@H](C(=O)N[C@H](C(=O)N[C@@H](CCCCN)C(=O)N[C@@H](CC(N)=O)C(=O)N[C@@H](CC(N)=O)C(=O)N[C@@H](Cc1ccccc1)C(=O)N[C@H](C(=O)N1CCC[C@H]1C(=O)N[C@H](C(=O)N[C@@H](CC(N)=O)C(=O)N[C@H](C(=O)NCC(=O)N[C@@H](CO)C(=O)N[C@@H](CCCCN)C(=O)N[C@@H](C)C(=O)N[C@@H](Cc1ccccc1)C(N)=O)C(C)C)[C@@H](C)O)C(C)C)C(C)C)C(C)C)[C@@H](C)O)C(C)C)[C@@H](C)O)[C@@H](C)O	aGlu spleen mod inconclusive (no result: GAA glycogen, GLA inh pH 4.5, GAA inh)
Fc1ccc(NC(=S)NCc2ccccc2)cc1	none (no result: GLA inh pH 4.5, aGal spleen mod, GAA inh, aGlu spleen mod)
CC(C)(C)[C@]1(O)CCN2CC3c4ccccc4CCc4cccc(c43)[C@@H]2C1 (some centres not stated)	aGal spleen mod inconclusive (no result: GAA glycogen, GAA inh)
COc1ccc(C(=O)c2ccccc2)c2c(O)ccc(C(=O)c3ccccc3)c12	none
Cc1cccc(C)c1N1C(=O)CC(N(O)c2ccccc2)C1=O (configuration not stated)	GAA glycogen 32µM
N#C/C(=C/c1ccc(F)cc1)C(N)=S	GAA glycogen 35µM, GAA inh inconclusive
Cc1ccc(CNc2ncc(-c3ccc4c(c3)OCO4)n2C)cc1	GAA glycogen 20µM
O=c1oc2ccc(Cl)cc2nc1/C=C(\O)c1cccs1	GAA glycogen 6.3µM (no result: GAA inh)
CCOc1ccc(NC(=S)N(CCc2c(C)[nH]c3ccc(C)cc23)Cc2ccco2)cc1	GAA glycogen 35µM
Cc1ccc(-c2nnc3c4ccccc4c(C)nn23)cc1NC(=O)CN1CCOCC1	none
CCc1c(C)c2ccc(O)c(CN3CCN(c4ccccc4)CC3)c2oc1=O	none (no result: N370S GC mod, GLA inh pH 4.5, aGal spleen mod, GAA inh, aGlu spleen mod)

Screening data as filed in PubChem BioAssay.
